Shown are actives, neighbours in structure and some others; about 3.4% of the full set was active somewhere.
TMEM16A act = TMEM16A chloride channel activators or potentiators, primary screen, cell-based, HTS; Anoctamin-1 (Mus musculus), Q8BHY3; HEK293 TMEM16A/YFP-H148Q/I152L, iodide quench fluorescence; active compounds read low; B-score at 10 µM; 340,000 compounds, 0.3% hits;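 active means fluorescence-ratio B-score plate-corrected deviation score at least 3 library SD below zero, with starting fluorescence score within 5 deviations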;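 further: channel opened by trigger with iodide after compound preincubation; score built on the fluorescence ratio of max minus min over baseline; more negative score means more quench and so TMEM16A activation or potentiation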
Target sequence (Q8BHY3 whole entry, looked up): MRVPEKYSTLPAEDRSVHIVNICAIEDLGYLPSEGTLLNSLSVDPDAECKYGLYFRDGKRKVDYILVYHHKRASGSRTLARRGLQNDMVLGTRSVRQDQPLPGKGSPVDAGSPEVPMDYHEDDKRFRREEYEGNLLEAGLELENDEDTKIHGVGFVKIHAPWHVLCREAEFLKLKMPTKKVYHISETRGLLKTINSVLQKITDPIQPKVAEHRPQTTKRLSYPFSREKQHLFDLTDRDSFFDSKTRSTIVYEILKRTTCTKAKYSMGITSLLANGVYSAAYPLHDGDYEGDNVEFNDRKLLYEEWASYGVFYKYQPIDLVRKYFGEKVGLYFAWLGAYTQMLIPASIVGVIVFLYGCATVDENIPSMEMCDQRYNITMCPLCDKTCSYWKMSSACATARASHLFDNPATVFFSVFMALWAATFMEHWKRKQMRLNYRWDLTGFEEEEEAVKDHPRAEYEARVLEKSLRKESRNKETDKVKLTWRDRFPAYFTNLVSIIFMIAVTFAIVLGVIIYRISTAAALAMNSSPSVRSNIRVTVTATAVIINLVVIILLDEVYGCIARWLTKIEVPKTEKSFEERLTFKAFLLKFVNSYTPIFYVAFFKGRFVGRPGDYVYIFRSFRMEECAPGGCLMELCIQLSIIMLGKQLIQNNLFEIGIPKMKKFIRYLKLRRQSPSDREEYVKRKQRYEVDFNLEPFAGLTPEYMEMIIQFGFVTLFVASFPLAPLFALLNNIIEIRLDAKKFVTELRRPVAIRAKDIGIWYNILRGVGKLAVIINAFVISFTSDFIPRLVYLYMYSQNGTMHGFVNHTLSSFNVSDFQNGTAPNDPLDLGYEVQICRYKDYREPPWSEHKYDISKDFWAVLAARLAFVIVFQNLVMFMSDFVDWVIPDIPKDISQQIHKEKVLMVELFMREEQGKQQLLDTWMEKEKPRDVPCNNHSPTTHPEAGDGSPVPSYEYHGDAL
MEKK2 mut-MEK5 = MEK5 binding signal on mutant MEKK2 PB1, primary screen, biochemical, multiplex bead flow cytometry, Alexa488-MEK5. Alexa488-MEK5 binding to MEKK2 mutant. percent response, % at 10 µM. 290,000 compounds, 0.35% hits. AID 1530, 2009; in the data active means percent response above about 24%, passing the limit was not always enough
MEKK3 PB1 HTS = modulators of MEKK3-MEK5 PB1 binding, primary screen, biochemical, wildtype MEKK3, multiplex bead flow cytometry, Alexa488-MEK5. binding response (% of control), % at 10 µM. AID 1529, 2009. 290,000 compounds, 1.4% hits. bead-based flow cytometry, Alexa488-MEK5 binding to MEKK3; actives lie on both sides; 0 = blocked by unlabeled MEK5, 100 = vehicle;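 active means binding response more than 3 SD above or below the average of its plate-row segment, actives on both sides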;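 further: Alexa488 bead fluorescence after subtracting the streptavidin-only scavenger bead signal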
NTR1 agonist = agonists of human NTR1, primary screen, imaging, U2OS cells, beta-arrestin-GFP, high content | Neurotensin receptor type 1 (Homo sapiens), P30989 | NTR1-U2OS beta-arrestin-GFP spot imaging, agonist mode | activation, % at 20 µM | 330,000 compounds, 0.17% hits | AID 493036, 2011;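 active means activation at or above 40% of the spot to cytoplasm intensity ratio, with at least 20 cells analyzed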;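 further: 0% = DMSO without peptide and 100% = 100 nM NTR1 peptide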
MEKK2wt PB1 HTS = modulators of MEK5 binding to wildtype MEKK2, primary screen, biochemical, multiplex bead flow cytometry, Alexa488-MEK5. binding response (% of control), % at 10 µM. Alexa488-MEK5 binding to MEKK2 WT; actives lie on both sides. AID 1531, 2009. 290,000 compounds, 1.1% hits; in the data active means binding response below about 67% or above about 130%
ANO1 block = TMEM16A chloride channel inhibitors, primary screen, cell-based, HTS | Anoctamin-1 (Mus musculus), Q8BHY3 | HEK293 TMEM16A/YFP iodide influx fluorescence, ionomycin | normalized B-score (activity score, 25-100; higher = stronger inhibition) at 10 µM | 310,000 compounds, 1.2% hits | AID 588511, 2011;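 active means ratio plate-corrected score three or more library SD toward inhibition, starting fluorescence score within five deviations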;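 further: score derived from kinetic fluorescence span divided by baseline fluorescence per well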
TMEM16A reconf = TMEM16A chloride channel inhibitors, confirmation, cell-based, re-confirmation; shares compounds with ANO1 block; inhibition, % at 10 µM; 2,300 compounds, 39% hits; HEK293 TMEM16A/YFP-H148Q, iodide quench fluorescence; ionomycin added to raise cell calcium;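 active means mean duplicate percent inhibition, scaled so buffer wells are 0 and the reference blocker 100, over three buffer SD above buffer mean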
HEK293 Ca mobil = calcium mobilization in TMEM16A/YFP HEK293 cells, confirmation, counter-screen for TMEM16A inhibitor project; shares compounds with ANO1 block; Fluo4 calcium mobilization; calcium response (% of ionomycin), % at 10 µM; 2,300 compounds, 2% hits;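 active means duplicate-averaged calcium signal over 20% of the ionomycin maximum, relative to buffer baseline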;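 further: each well's signal is peak minus trough fluorescence divided by its pre-addition baseline; 0% = buffer wells and 100% = ionomycin wells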
YFP-HEK293 quench = iodide YFP quench changes in parental YFP-HEK293, counter-screen for TMEM16A inhibitor project, cell-based | shares compounds with ANO1 block | ionomycin | AID 652233, 2013 | 2,300 tested, under 10 active | YFP ratio F(max-min)/F0 at 10 µM;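 active means yellow fluorescent protein signal ratio exceeding the buffer control mean by over 5 SD of those controls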;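 further: ratio is mean of duplicate wells from kinetic YFP trace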
ClC-1 inh = ClC-1 chloride channel inhibition, selectivity assay for TMEM16A inhibitor project, cell-based, voltage-dependent ClC-1. CHO ClC-1-YFP, iodide influx fluorescence quench; iodide control reads 0, buffer control 100. shares compounds with ANO1 block. ratio percent, % at 10 µM. 2,300 tested, under 10 active;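 active means duplicate-mean ratio percent above the mean of iodide-only control wells, which defines zero, plus 5 of their SD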;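 further: higher percent means stronger block of ClC-1 iodide influx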
* marks the source's active call; other numbers are inactive results.

How did COc1ccc(-c2nc3cc(NC(=O)Cc4ccc(OC)c(OC)c4)ccc3o2)cc1 do in these assays?
TMEM16A act: inactive; MEKK2 mut-MEK5: -6.0; MEKK3 PB1 HTS: 91.0; NTR1 agonist: 0.2; MEKK2wt PB1 HTS: 89.0; ANO1 block: 100*; TMEM16A reconf: inactive; HEK293 Ca mobil: inactive; YFP-HEK293 quench: -0.951; ClC-1 inh: -7.5

Results for CCN(CC)c1ccc(/C=N/Nc2cccc(C)c2)c(O)c1 ?
TMEM16A act: inactive; MEKK2 mut-MEK5: 5.0; MEKK3 PB1 HTS: 100.0; NTR1 agonist: 2.1; MEKK2wt PB1 HTS: 109.0; ANO1 block: inactive

How did CCN(CC)CC(=O)Nc1nc(-c2ccc(Cl)cc2)cs1 do in these assays?
TMEM16A act: inactive; MEKK2 mut-MEK5: 6.0; MEKK3 PB1 HTS: 108.0; NTR1 agonist: -1.2; MEKK2wt PB1 HTS: 112.0; ANO1 block: 100*; TMEM16A reconf: inactive; HEK293 Ca mobil: inactive; YFP-HEK293 quench: -1.03; ClC-1 inh: -12.0

How did COc1ccccc1NC(=O)CSc1nnc(NC(=O)C2CCC2)s1 do in these assays?
TMEM16A act: inactive; MEKK2 mut-MEK5: -8.0; MEKK3 PB1 HTS: 98.0; NTR1 agonist: -0.5; MEKK2wt PB1 HTS: 90.0; ANO1 block: inactive

What do the screens show for `Cc1ccc(C(=O)CSc2nnc(COc3cccc(C)c3)o2)cc1`?
TMEM16A act: inactive; MEKK2 mut-MEK5: 0.0; MEKK3 PB1 HTS: 104.0; NTR1 agonist: -1.1; MEKK2wt PB1 HTS: 101.0; ANO1 block: 100*; TMEM16A reconf: inactive; HEK293 Ca mobil: inactive; YFP-HEK293 quench: -1.06; ClC-1 inh: -12.0

Results for NC(=O)[C@@H]1[C@@H]2C(=O)N(c3ccc(F)cc3)C(=O)[C@@H]2[C@H]2C=Cc3ccccc3N21 ?
TMEM16A act: inactive; MEKK2 mut-MEK5: 2.0; MEKK3 PB1 HTS: 92.0; NTR1 agonist: 0.7; MEKK2wt PB1 HTS: 97.0; ANO1 block: inactive; TMEM16A reconf: 20.0%*; HEK293 Ca mobil: inactive; YFP-HEK293 quench: -1.05; ClC-1 inh: -5.0

Results for CCCCOc1cccc(-c2cc(C(=O)NNC(=S)NCC)c3ccccc3n2)c1 ?
TMEM16A act: inactive; MEKK2 mut-MEK5: -12.0; MEKK3 PB1 HTS: 93.0; NTR1 agonist: 5.5; MEKK2wt PB1 HTS: 92.0; ANO1 block: 25*; TMEM16A reconf: 24.5%*; HEK293 Ca mobil: inactive; YFP-HEK293 quench: -0.926; ClC-1 inh: -7.0

What do the screens show for `CCn1ncc(Cl)c1C(=O)Nc1ccc2c(c1)CCC2`?
TMEM16A act: inactive; MEKK2 mut-MEK5: 8.0; MEKK3 PB1 HTS: 107.0; NTR1 agonist: 1.6; MEKK2wt PB1 HTS: 111.0; ANO1 block: inactive

How did Clc1ccc(OCCN2CCN(c3ncnc4sccc34)CC2)cc1 do in these assays?
TMEM16A act: inactive; MEKK2 mut-MEK5: 1.0; MEKK3 PB1 HTS: 105.0; NTR1 agonist: 0.6; MEKK2wt PB1 HTS: 105.0; ANO1 block: 100*; TMEM16A reconf: 16.0%*; HEK293 Ca mobil: inactive; YFP-HEK293 quench: -1.17; ClC-1 inh: -31.5

What do the screens show for `CC1(C)CC(=O)C(N=Nc2ccc(OC(F)F)cc2)=C(O)C1`?
TMEM16A act: inactive; MEKK2 mut-MEK5: -1.0; MEKK3 PB1 HTS: 108.0; NTR1 agonist: -0.8; MEKK2wt PB1 HTS: 92.0; ANO1 block: inactive

What do the screens show for `Cc1ccc(C(=O)Cn2c(C(=O)OCCO)cc3ccccc32)cc1`?
TMEM16A act: inactive; MEKK2 mut-MEK5: 2.0; MEKK3 PB1 HTS: 98.0; NTR1 agonist: 0.6; MEKK2wt PB1 HTS: 99.0; ANO1 block: inactive

Results for CC1CCCN(C(=O)Cc2cn(Cc3cccc(Cl)c3)c3ccccc23)C1 (stereo unspecified) ?
TMEM16A act: inactive; MEKK2 mut-MEK5: -1.0; MEKK3 PB1 HTS: 104.0; NTR1 agonist: 0.3; MEKK2wt PB1 HTS: 98.0; ANO1 block: 100*; TMEM16A reconf: 24.0%*; HEK293 Ca mobil: inactive; YFP-HEK293 quench: -1.11; ClC-1 inh: -14.5

How did COc1ccc(C(=O)NNC(=S)NC(=O)c2ccc(OC)cc2)cc1 do in these assays?
TMEM16A act: inactive; MEKK2 mut-MEK5: 1.0; MEKK3 PB1 HTS: 102.0; NTR1 agonist: 0.0; MEKK2wt PB1 HTS: 105.0; ANO1 block: inactive

Results for Cc1ccc(O)c(-c2cc(C(F)(F)F)[nH]n2)c1 ?
TMEM16A act: inactive; MEKK2 mut-MEK5: -1.0; MEKK3 PB1 HTS: 102.0; NTR1 agonist: 7.2; MEKK2wt PB1 HTS: 98.0; ANO1 block: 100*; TMEM16A reconf: 56.5%*; HEK293 Ca mobil: inactive; YFP-HEK293 quench: -1.16; ClC-1 inh: -28.0

What do the screens show for `CC(C)CN(C(=O)COC(=O)C(C)N1C(=O)c2ccccc2C1=O)c1c(N)n(Cc2ccccc2)c(=O)[nH]c1=O` (stereo unspecified)?
TMEM16A act: inactive; NTR1 agonist: 0.5; ANO1 block: inactive

What do the screens show for `COc1ccc(C(=O)N2CCCC(Nc3ccc(C(C)C)cc3)C2)c(OC)n1` (stereo unspecified)?
TMEM16A act: inactive; MEKK2 mut-MEK5: 6.0; MEKK3 PB1 HTS: 96.0; NTR1 agonist: 0.8; MEKK2wt PB1 HTS: 101.0; ANO1 block: inactive

What do the screens show for `Cc1cccc(C)c1NC(=O)CN(C1CCCCC1)S(C)(=O)=O`?
TMEM16A act: inactive; MEKK2 mut-MEK5: 0.0; MEKK3 PB1 HTS: 97.0; NTR1 agonist: -0.5; MEKK2wt PB1 HTS: 99.0; ANO1 block: inactive
